The list is not random: actives were taken first. Their share in the collection is about 10%.
JMJD2A Tudor inh – qHTS Assay for Inhibitors of JMJD2A-Tudor Domain; AID 504339, 2011; Potency, µM (series often up to 114 µM), usual class: inhibitors; Lysine-specific demethylase 4A (Homo sapiens), O75164; AlphaScreen JMJD2A-Tudor / H3K4me3 peptide binding; 390,000 compounds, 4.4% hits; note: nearly all actives have a fitted effect of over 50% in size
G9a block – qHTS Assay for Inhibitors of Histone Lysine Methyltransferase G9a. Histone-lysine N-methyltransferase EHMT2 (Homo sapiens), Q96KQ7. G9a H3K9 monomethylation, AlphaScreen, 2 h. Potency, µM (series often up to 102 µM), most hits filed as inhibitors. 350,000 compounds, 8.8% hits; note: nearly all actives have a fitted effect of over 75% in size
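Chemiluminescent proximity detection of H3K9 monomethylation, read after 10 min bead incubation in the dark. Reaction: 20 nM G9a, 500 nM biotin-H3K9 peptide, 20 uM SAM cofactor, 2 h, room temperature, following 15 min enzyme-compound preincubation.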
GLS inhibitor – qHTS for Inhibitors of Glutaminase (GLS) | 410,000 compounds, 0.21% hits | GLS enzymatic activity, qHTS titration | Potency, µM (doses to about 45.5 µM), usual class: inhibitors | Glutaminase kidney isoform, mitochondrial (Homo sapiens), O94925
Target sequence (O94925 whole entry, looked up, canonical isoform): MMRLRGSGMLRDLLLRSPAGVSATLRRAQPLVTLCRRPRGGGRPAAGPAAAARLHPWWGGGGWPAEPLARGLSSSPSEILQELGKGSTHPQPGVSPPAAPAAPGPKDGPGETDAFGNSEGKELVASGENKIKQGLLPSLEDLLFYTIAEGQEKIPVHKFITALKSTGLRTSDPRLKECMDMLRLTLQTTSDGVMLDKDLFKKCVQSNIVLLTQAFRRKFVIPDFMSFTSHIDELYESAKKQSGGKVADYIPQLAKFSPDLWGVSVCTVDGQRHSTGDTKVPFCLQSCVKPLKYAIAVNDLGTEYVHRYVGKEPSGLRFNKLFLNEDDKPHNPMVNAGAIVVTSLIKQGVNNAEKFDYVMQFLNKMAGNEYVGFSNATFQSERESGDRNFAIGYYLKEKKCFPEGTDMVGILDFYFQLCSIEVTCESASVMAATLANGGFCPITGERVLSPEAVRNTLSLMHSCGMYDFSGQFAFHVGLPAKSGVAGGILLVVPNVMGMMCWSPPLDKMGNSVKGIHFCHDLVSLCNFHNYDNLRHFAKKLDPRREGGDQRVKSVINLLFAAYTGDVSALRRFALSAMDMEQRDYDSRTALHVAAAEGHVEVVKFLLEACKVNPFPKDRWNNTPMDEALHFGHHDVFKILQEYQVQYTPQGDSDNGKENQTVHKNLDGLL
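hKGA in 45 mM KH2PO4 pH 8.2, 0.02% Tween-20 with pin-transferred compounds; 1 mM L-glutamine (stock) plus glutamate oxidase/HRP/Amplex Red coupling added. Fluorescence read initially and after 30 min at RT.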
BAZ2B inh – qHTS Assay for Inhibitors of BAZ2B. AlphaScreen BAZ2B-H3K14Ac peptide displacement. 360,000 compounds, 4.4% hits. Potency, µM (series often up to 114 µM), hits mostly inhibitors. Bromodomain adjacent to zinc finger domain protein 2B (Homo sapiens), Q9UIF8. AID 504333, 2011; note: nearly all actives have a fitted effect of over 60% in size
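In this displacement format the biotinylated H3(5-23) peptide acetylated at Lys14 serves as ligand at 50 nM, with BAZ2B at 50 nM in PBS pH 7.4 containing 0.01% Tween-20. Donor and acceptor beads are 10 ug/mL final.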
HP1b binding inh – HTS for Inhibitors of HP1-beta Chromodomain Interactions with Methylated Histone Tails. 390,000 compounds, 0.56% hits. AlphaScreen HP1-beta / biotin-H3K9me3 peptide binding. Potency, µM (series often up to 114 µM), actives largely listed as inhibitors. Chromobox protein homolog 1 (Homo sapiens), P83916; note: nearly all actives have a fitted effect of over 70% in size
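HP1-beta protein (50 nM final) preincubated 30 min at room temperature with biotinylated H3(1-18)K9me3 peptide (50 nM) in PBS pH 7.4, 0.01% Tween-20, then compound added for 30 min. AlphaScreen streptavidin donor/nickel chelate acceptor beads (10 ug/mL final), 30 min dark, luminescence read.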
Each line names hits and unclear results; the compound was inactive in the other large screens. Calls come from the whole dose curve; as a rule, active = well fitted curve in the direction sought with a large enough effect; inconclusive = small, poorly fitted or top-dose-only effect, or another doubt; inactive = no such curve, though single readings can be large; an effect the other way counts as inactive or inconclusive.

Cc1cc(F)c(F)cc1C(=O)N1CCCC1	none (no result: G9a block)
C/C(=N\O)C(C)(C)Nc1ccc(Br)cc1	none
CCn1c(SCC(=O)N(C)CC(=O)Nc2cccc(OC)c2)nnc1-c1ccco1	none
CC(=C1C(=O)c2ccccc2C1=O)N1CCN(c2ccc(F)cc2)CC1	G9a block 50.1µM
Cc1ccc(-c2nnc3sc(-c4ccncc4)nn23)cc1	none
O=C(Cn1cnc2ccccc21)c1ccccc1	none (no result: G9a block)
CCN1CCN(c2nc3c(c(=O)n(C)c(=O)n3C)n2Cc2cccc3ccccc23)CC1	G9a block 39.8µM
C=CCn1c(Cc2ccccc2)n[nH]c1=S	JMJD2A Tudor inh 3.55µM (no result: G9a block)
O=C(NNS(=O)(=O)c1cccc(Cl)c1Cl)c1cccc(S(=O)(=O)N2CCOCC2)c1	JMJD2A Tudor inh inconclusive, G9a block 32µM
Cc1nc(S(=O)(=O)N(C)Cc2ccccc2)c(C#N)c(C)c1Cl	none
COP(=O)(OC)c1ccc(NCc2cc(O)ccc2O)cc1	JMJD2A Tudor inh 3.55µM, GLS inhibitor inconclusive, HP1b binding inh inconclusive (no result: G9a block, BAZ2B inh)
CCOc1ccc(OCC(=O)Nc2ccc(S(=O)(=O)Nc3cc(C)nc(C)n3)cc2)cc1	G9a block 14µM
Cc1ccc2nc(-c3cc(N)cc(N)c3)oc2c1	JMJD2A Tudor inh inconclusive, BAZ2B inh 50µM
O=C(/C=C/c1ccccc1)Oc1cccc2cccnc12	BAZ2B inh 45µM (no result: G9a block)
Cc1cc(C)c2sc(N(CCN(C)C)C(=O)CCS(=O)(=O)c3ccccc3)nc2c1	JMJD2A Tudor inh inconclusive, G9a block 40µM
O=[N+]([O-])c1ccc(CN2CCOCCOCCN(Cc3ccc([N+](=O)[O-])cc3)CCOCC2)cc1	JMJD2A Tudor inh inconclusive, G9a block inconclusive, BAZ2B inh inconclusive
CCOC(=S)SCC(=O)N1CCc2cc(OC)c(OC)cc2C1C1C(=O)CC(C)(C)CC1=O (stereo not given)	G9a block 45µM
Cc1cc(C(=O)N2CCN(c3ncccn3)CC2)nn1C	none
CCC(CC)C(=O)c1c[nH]c(C(=O)NCc2cccs2)c1	none
Cc1ccc(S(=O)(=O)CCC(=O)c2cccc([N+](=O)[O-])c2)cc1	JMJD2A Tudor inh 28µM, G9a block 1.4µM, HP1b binding inh 45µM
Cc1nn(-c2ccc(F)cc2)c(-n2cccc2)c1C(=O)NCCCN1CCN(c2ccccc2F)CC1	BAZ2B inh inconclusive
CCc1cccc(C)c1NC(=O)CCCN1C(=O)CN(C)C1=O	G9a block inconclusive
COc1ccc(C2C3=C(N=C4SCC(=O)N42)c2ccccc2CC3)cc1 (stereo not given)	G9a block 50µM
O=c1c2c3c(sc2nc(NCCO)n1Cc1ccco1)CCCCC3	none
CC(C)OCCCn1c(-c2ccc(Br)cc2)c[nH]c1=S	JMJD2A Tudor inh inconclusive, G9a block 3.5µM, BAZ2B inh inconclusive
Cn1c(NCCCCO)nc2c1c(=O)n(Cc1ccc(Cl)cc1)c(=O)n2C	GLS inhibitor 12.6µM
O=C(O)C(Cc1cn[nH]n1)=NO	JMJD2A Tudor inh 7.9µM, G9a block 6.3µM, BAZ2B inh 25µM, HP1b binding inh inconclusive
COc1ccc(CCNC(=O)c2c(C)oc3ncn(C)c(=O)c23)c(OC)c1	none
CCOC(=O)C(C)(C)N(Cc1ccccc1C)S(=O)(=O)c1ccc(Cl)c([N+](=O)[O-])c1	none
O=C(N/C(=C/c1cccs1)C(=O)N1CCOCC1)c1ccco1	none
Cc1c(O)ccc2c(CC(=O)N[C@@H](Cc3ccccc3)C(=O)O)cc(=O)oc12	none
COc1cc(OC)c(OC)cc1CCC(C)NCCC(c1ccccc1)c1ccccc1 (stereo not given)	JMJD2A Tudor inh 45µM, BAZ2B inh 13µM, HP1b binding inh inconclusive
CCOc1ccc(C(C(=O)Nc2ccc(F)cc2)N(C(=O)Cn2nnc3ccccc32)C2CC2)cc1 (stereo not given)	none
CCOC(=O)c1sc(NC(=O)CSc2nnc(Cc3ccccc3)o2)c(C#N)c1C	JMJD2A Tudor inh 56µM, G9a block inconclusive, BAZ2B inh inconclusive, HP1b binding inh inconclusive
N#CC1(NC(=O)COc2ccccc2[N+](=O)[O-])CCCCC1	JMJD2A Tudor inh 20µM, G9a block 18µM, HP1b binding inh inconclusive
